In PubChem BioAssay (NCATS) one finds outcome data, which are given here for 40 compounds.

Results filed as inconclusive are left out. The source made the active and inactive calls. Calls follow the shape of the dose curve; as a rule, active = well fitted inhibition curve with a large enough effect; inconclusive = small, poorly fitted or top-dose-only effect; inactive = no such curve, though single readings can be large or run the other way.

This assay is described as follows: Primary qHTS for inhibitors of La Crosse Virus (LACV) - induced cell death in SH-SY5Y cells (AID 1508616).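 Also: top concentration of the series differs between compounds; higher means more rescue of cells from virus-induced death.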 The note with it: SH-SY5Y LACV cytopathicity rescue, ATP luminescence, 6 d; series mostly up to 4.29 µM. An excerpt:
Assay Provider: Karin Peterson Ph.D.
National Institute of Allergy and Infection Diseases, National Institute of Health
La Crosse Virus (LACV) is a California serogroup mosquito-borne arbovirus, family Peribunyaviridae, which is an endemic pathogen in North America and can induce a rare, life-threatening neurological disease in children. LACV was first isolated in the early 1960s, from a summer "rural encephalitis" case in La Crosse, Wisconsin, USA. Since then, LACV encephalitis cases have been found in more than twenty states, with most cases in the Mississippi and Ohio River basins. The life cycle of LACV is maintained between the vector, the eastern tree-hole mosquito Aedes triseriatus, and vertebrate hosts including eastern gray squirrels (Sciurus carolinensis) and chipmunks (Tamiasstriatus grinseus). […] Most LACV infections in humans are asymptomatic or induce mild clinical symptoms of fever, headache, lethargy and vomiting. However, in some cases LACV can cause severe neuroinvasive disease, including encephalitis, meningitis, and meningoencephalitis, requiring hospitalization. To date, there is neither a licensed vaccine nor a Food and Drug Administration (FDA) approved antiviral therapy available to prevent or treat LACV encephalitis. The primary treatment for viral encephalitis is palliative care due to the lack of therapeutics. In the current study, we conducted a screen of 4,096 FDA approved and bioactive small molecules against LACV, by screening for rescue of LACV-induced cell death in SH-SY5Y cells.
LACV-induced cytopathicity assay
SEQUENCE No. (1,2, 3, etc.); […] (e.g., Cells, Incubation, Reagent, etc.); VALUE and DESCRIPTION.
1. Reagent; 2 uL; Cell solution.
3. Compounds; 23nL; Compound library
4. Reagent; 12 uL; LACV virus
6. Reagent; 24 uL; ATPLite (PerkinElmer)
7. Time; 5 min; Room temperature
8. Detection; Luminescence; View
NOTES (numbers refer to sequence above)
1. Seed 6000 SH-SY5Y cells (ATCC CRL-2266) in 2 microL/well media (DMEM/F12 10% FBS, 1x L-Glutamine, 1x Pyruvate, 1x NEAA, 1x Pen/Strep) in 384-well assay plates (tissue culture treated, white, solid bottom).
2. Incubate at 37 degrees C with 5% CO2 for 24 hr.
3. Dispense 23 nL/well compounds in DMSO via pin transfer.
4. Dispense 12 microL/well of LACV (LACV/human/1978) in media at 0.01 MOI.
5. Incubate at for 6 days at 37C 5% CO2
6. Dispense 24 microL/well of ATPLite 1step Luminescence assay system (PerkinElmer).
7. Incubate for 5 min at room temperature.
8. Read luminescence signal (Viewlux plate reader, PerkinElmer). Data was normalized with DMSO control wells containing LACV as 0%, and DMSO control wells without virus as 100%.
Background: In qHTS, concentration-response curves come from the screen itself.
For `CN1C(=O)[C@@H](NC(=O)c2cc3ccccc3[nH]2)N=C(c2ccccc2)c2ccccc21`, the call was inactive.
As to `CC[C@H](O)C(C[C@H](C)N(C)C)(c1ccccc1)c1ccccc1`, the compound was classed as inactive.
For `C[C@]12CC[C@H]3[C@@H](CCC4=CC(=O)CC[C@@H]43)[C@@H]1CC[C@@H]2O` the value was “inactive”; for `CCc1ccc(C2CCNCC2)cc1`, “inactive”.
For `CC(C)C(Br)C(=O)NC(N)=O` (stereo not given) the value was “inactive”; for `CN(C)CCc1c[nH]c2ccccc12`, “inactive”; for `CC(C)(O)C(Cl)(Cl)Cl`, “inactive”.
For `CCC(=O)C(CCN(C)C)(c1ccccc1)c1ccccc1` the value was “inactive”; for `CCCC[N+]1(C)[C@@H]2CC(OC(=O)[C@H](CO)c3ccccc3)C[C@H]1[C@@H]1O[C@@H]12` (stereo not given in full), “inactive”; for `CCCN(CCC)CCc1c[nH]c2ccccc12`, “inactive”.
With `C[N+](C)(C)CCOC(=O)C(O)(c1ccccc1)c1ccccc1`, the result was inactive.
As for `CC(C)(C)OC(=O)c1ncn2c1[C@@H]1CCCN1C(=O)c1c(Br)cccc1-2`, the compound was called inactive.
On to `C[C@H](CN1CCOCC1)C(C(=O)N1CCCC1)(c1ccccc1)c1ccccc1`, for which the compound was classed as inactive.
For `Clc1ccc(C(OCCN2CCCCC2)c2ccccc2)cc1` (stereo not given) the value was “inactive”.
Consider `CN1CCc2cc(Cl)c(O)cc2[C@H]2c3ccccc3CC[C@@H]21`, for which the compound was called inactive.
For the compound `CCN1CCCC1CNC(=O)C(O)(c1ccccc1)c1ccccc1` (stereo not given), the compound was called inactive.
For `CCOP(=S)(OCC)O/N=C(\C#N)c1ccccc1` the value was “inactive”; for `CCCCCCCCCCCC[N+](C)(C)CCOc1ccccc1`, “inactive”.
For `O=C(NC(=O)c1c(F)cccc1F)Nc1cc(Cl)c(OC(F)(F)C(F)C(F)(F)F)cc1Cl` (stereo not given) the value was “inactive”; for `C[N+]1(C)[C@@H]2CC[C@H]1CC(OC(=O)C(CO)c1ccccc1)C2` (stereo not given in full), “inactive”.
For `C[C@@H]1C[C@@H]([C@H](O)CC2CC(=O)NC(=O)C2)C(=O)[C@@H](C)C1` the value was “inactive”; for `CCOC(=O)NC(C)(C)Cc1ccc(Cl)cc1`, “inactive”; for `Nc1ccccc1C(=O)OCC(O)CO` (stereo not given), “inactive”.
With `CC(=O)OC1(c2ccccc2)CCN(CCc2ccccc2)CC1`, the outcome was inactive.
For `O=C1NCN(c2ccccc2)C12CCN(CCCOc1ccc(F)cc1)CC2` the value was “inactive”; for `CNC(=O)Oc1cccc2ccccc12`, “inactive”; for `C[C@]12CC[C@H](O)CC1=CC[C@@H]1[C@@H]2CC[C@]2(C)C(=O)CC[C@@H]12`, “inactive”.
On to `CC(Cc1ccc2c(c1)OCO2)NO` (stereo not given), for which the call was inactive.
For `O=C(CBr)Nc1ccc(Cl)cc1C(=O)c1ccccc1F` the value was “inactive”; for `O=C(CCCN1CCC(n2c(=O)[nH]c3ccccc32)CC1)c1ccc(F)cc1`, “inactive”.
For `O=C(O)CCCCCCNC1c2ccccc2CCc2ccccc21` the value was “inactive”; for `CCO[C@H]1O[C@@H]2OC3(C)CC[C@H]4[C@H](C)CC[C@@H]([C@H]1C)[C@@]24OO3`, “inactive”; for `CC(Cc1ccccc1)NCc1ccccc1Cl` (stereo not given), “inactive”.
`O=C(O)Cc1ccccc1`: the compound was classed as inactive.
For `CCCC(C)C1(CC)C(=O)N=C(S)NC1=O` (stereo not given), the call was inactive.
For `CCOC(=O)c1ncn2c1CN(C)C(=O)c1c(I)cccc1-2` the value was “inactive”; for `CNC(C)Cc1ccccc1OC` (stereo not given), “inactive”.
As to `CC#C[C@]1(O)CC[C@H]2[C@@H]3C[C@H](C)C4=CC(=O)CC[C@]4(C)[C@H]3CC[C@@]21C`, the call was inactive.
As to `ClCCCN1CCN(c2cccc(Cl)c2)CC1`, the compound was called inactive.
For `CC(C)NCC(O)c1ccc(N)c(C#N)c1` (stereo not given) the value was “inactive”.
